In PubChem BioAssay one finds z-score and composite z-score data, which are given here for 8 compounds.

Structures are written as SMILES. Activity calls are given as the source filed them. Unless noted, the rule behind the calls is not given here.

Test [1] in a line: resazurin metabolic signal in HepG2 cells – cell-based, resazurin fluorescence, 24 h, PK04 Diversity Set, profiling panel (AID 1172). As to conditions: HepG2 viability, higher = more signal.
A short description of test [2]: budding yeast growth changes without added modifier – OD600, strain BY4716, 24 h, basal condition, primary screen (AID 1173). The note with it: S. cerevisiae BY4716 growth, OD600, 24 h; higher = more signal, called active from +8 up or from −8 down.
Test [3] is described as follows: viability profiling in MM1S myeloma cells – cell-based, resazurin fluorescence, basal, 24 h, PK04 Diversity Set, profiling panel (AID 1174).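 Note: MM1S multiple myeloma cell line.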 As to conditions: higher = more signal, called active from +8 up or from −8 down.
For test [4], the target named is Dihydroorotate dehydrogenase (quinone), mitochondrial (Plasmodium falciparum (isolate 3D7)) (UniProt Q08210). Briefly: inhibition of P. falciparum DHODH – biochemical, C-terminal His tag, absorbance 600 nm, primary screen (AID 1175).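 Note: recombinant parasite enzyme with a five histidine tag at its C terminus.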 The note with it: PfDHODH enzyme, DCIP absorbance 600 nm; higher = more signal, called active from +8 up or from −8 down.
A short description of test [5]: inhibition of PAO1 biofilm formation – strain PAO1, LB-PBS medium, absorbance 600 nm, primary screen (AID 1176). The note with it: P. aeruginosa PAO1 growth/biofilm, A600, 12 h; higher = more signal.
Test [6] can be described thus: growth modulation of vineyard yeast isolate – strain RM11-1a, OD600, basal, 24 h, primary screen (AID 1177).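 Note: cultures grown under basal conditions with no added stressor.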 The note with it: S. cerevisiae RM11-1a growth, OD600, 24 h; higher = more signal, called active from +8 up or from −8 down.
Test [7] in a line: growth of efflux-deficient E. coli DRC39 – strain DRC39, OD650, 24 h, E. coli filamentation inducers, primary screen (AID 1178).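 Note: growth measured as culture turbidity by optical density at 650 nm.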 The note with it: E. coli DRC39 acrAB, higher = more signal, called active from +8 up or from −8 down.
Test [8] is described as follows: growth of efflux-deficient E. coli DRC39 – strain DRC39, OD650, 48 h, E. coli filamentation inducers, primary screen (AID 1179).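 Note: screen aims at cell division blockers that make cells filament.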 As to conditions: E. coli DRC39 delta-acrAB growth, higher = more signal, called active from +8 up or from −8 down.
The nature of test [9]: viability profiling in RPMI8226 myeloma cells – cell-based, resazurin fluorescence, basal, 24 h, PK04 Diversity Set, profiling panel (AID 1180).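 Note: RPMI8826 multiple myeloma cell line at 5000 cells per well.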 The note with it: higher = more signal.
Test [10] concerns the target E3 ubiquitin-protein ligase XIAP (Homo sapiens) (UniProt P98170). Briefly: small molecules binding XIAP protein – biophysical, small-molecule microarray, fluorescence 635 nm, primary screen (AID 1181).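 Note: score merges 667 nm emission and signal to noise over triplicate slides.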 The note with it: higher = more signal.
Test [11] deals with XIP peptide (Xip251-270) binding. Briefly: XIP fragment 251-270 binding compounds – biochemical, small-molecule microarray, fluorescence 635/667 nm, 0.1 µg/mL protein, primary screen (AID 1182). As to conditions: fluorescent protein binding, 635 nm, higher = more signal, called active from +8 up or from −8 down.
Another test relates to XIP peptide (Xip251-270). The test can be described thus: compounds binding XIP fragment 251-270 – biochemical, small-molecule microarray, fluorescence 635/667 nm, 0.5 µg/mL protein, primary screen (AID 1183). The note with it: fluorescence 635 nm, higher = more signal.
A short description of test [12]: blood-stage malaria parasite viability loss – strain 3D7, DAPI fluorescence, 100 nL, primary screen (AID 1184).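 Note: parasites grown inside human red blood cells in medium with human serum.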 As to conditions: P. falciparum 3D7 growth, 3 d, higher = more signal.
In test [13] the target is Homeobox protein Hox-A13 (Mus musculus) (UniProt Q62424). The test can be described thus: disruptors of Hoxa13 oligonucleotide interaction – biochemical, fluorescence polarization, labeled oligonucleotide, primary screen (AID 1185). The note with it: Hoxa13:DNA binding, 15 min, higher = more signal, called active from +8 up or from −8 down.
Test [14] is described as follows: blockers of DNA damage checkpoint Chk1 activation – imaging, HeLa, hydroxyurea, phospho-Chk1 antibody, percent positive cells, primary screen (AID 1186). The note with it: hydroxyurea-induced phospho-Chk1 immunofluorescence imaging, higher = more signal.
Test [15] is described as follows: blockers of DNA damage checkpoint Chk1 activation – imaging, HeLa, hydroxyurea, phospho-Chk1 nuclear intensity, primary screen (AID 1187). The note with it: hydroxyurea-induced phospho-Chk1 immunofluorescence imaging, higher = more signal.

Sequence of Homeobox protein Hox-A13 (Mus musculus) (Q62424 whole entry, looked up): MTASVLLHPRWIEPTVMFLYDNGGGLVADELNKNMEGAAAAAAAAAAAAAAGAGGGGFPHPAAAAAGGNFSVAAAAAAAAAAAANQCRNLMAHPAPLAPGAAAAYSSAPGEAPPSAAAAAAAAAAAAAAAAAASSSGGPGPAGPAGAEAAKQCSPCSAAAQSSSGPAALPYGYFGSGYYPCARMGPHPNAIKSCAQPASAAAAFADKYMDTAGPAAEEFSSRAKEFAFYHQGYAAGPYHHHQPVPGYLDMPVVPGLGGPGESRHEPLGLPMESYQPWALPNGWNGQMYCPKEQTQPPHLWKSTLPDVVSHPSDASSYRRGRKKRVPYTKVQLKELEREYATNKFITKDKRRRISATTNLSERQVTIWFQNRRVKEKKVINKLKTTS
Sequence of Dihydroorotate dehydrogenase (quinone), mitochondrial (Plasmodium falciparum (isolate 3D7)) (Q08210 whole entry, looked up): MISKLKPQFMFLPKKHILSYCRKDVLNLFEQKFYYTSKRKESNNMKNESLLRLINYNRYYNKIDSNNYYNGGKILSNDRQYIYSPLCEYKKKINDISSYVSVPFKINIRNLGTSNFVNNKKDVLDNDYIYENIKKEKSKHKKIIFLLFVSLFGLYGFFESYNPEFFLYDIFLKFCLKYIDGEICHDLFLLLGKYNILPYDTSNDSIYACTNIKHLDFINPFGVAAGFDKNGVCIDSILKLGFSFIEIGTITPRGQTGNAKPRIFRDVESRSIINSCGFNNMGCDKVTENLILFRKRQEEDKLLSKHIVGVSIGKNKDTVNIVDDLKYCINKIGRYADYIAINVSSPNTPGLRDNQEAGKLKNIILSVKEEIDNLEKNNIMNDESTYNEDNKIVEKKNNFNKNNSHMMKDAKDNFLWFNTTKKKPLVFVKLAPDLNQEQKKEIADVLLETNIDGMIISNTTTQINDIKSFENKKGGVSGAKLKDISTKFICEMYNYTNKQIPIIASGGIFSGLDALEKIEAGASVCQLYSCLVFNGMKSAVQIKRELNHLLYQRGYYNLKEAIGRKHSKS
Sequence of E3 ubiquitin-protein ligase XIAP (Homo sapiens) (P98170 whole entry, looked up, the tested form may be a part): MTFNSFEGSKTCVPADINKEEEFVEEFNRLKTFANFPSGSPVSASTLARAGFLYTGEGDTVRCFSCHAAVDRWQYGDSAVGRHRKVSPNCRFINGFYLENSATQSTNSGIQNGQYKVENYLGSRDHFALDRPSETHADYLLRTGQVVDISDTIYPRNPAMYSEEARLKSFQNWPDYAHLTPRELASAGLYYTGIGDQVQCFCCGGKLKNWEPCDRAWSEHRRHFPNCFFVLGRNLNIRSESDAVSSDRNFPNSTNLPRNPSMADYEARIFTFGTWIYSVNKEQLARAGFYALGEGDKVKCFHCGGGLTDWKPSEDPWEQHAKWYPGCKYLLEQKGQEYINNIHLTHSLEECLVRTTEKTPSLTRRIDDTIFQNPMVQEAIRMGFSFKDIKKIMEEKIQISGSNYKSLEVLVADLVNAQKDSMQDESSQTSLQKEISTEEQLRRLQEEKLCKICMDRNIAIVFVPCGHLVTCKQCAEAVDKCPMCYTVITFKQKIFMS

As for `O=C(NCC(O)CO)[C@@]1(CCS(=O)(=O)c2ccccc2)COC(c2ccc(OCCCO)cc2)=N1` (stereo partly drawn), the z-score in test [1] was 0.114; in test [2], 0.452 (inactive); in test [3], -0.169 (inactive); in test [5], -0.043 (inactive); in test [6] it was 1.29 (inactive); in test [7], 0.243 (inactive). Moreover, the z-score was -0.135 (inactive) in test [8]; -0.159 in test [9]; -0.475 in [12]; -5.1 (inactive) in test [13]; -0.275 (inactive) in test [14]; -0.556 (inactive) in test [15]. The composite z-score in [4] is 0.699 (inactive); in [10], -0.0332; in test [11], -0.119 (inactive); with XIP peptide (Xip251-270), 0.696.
Regarding `CCc1cccc(NC(=O)O[C@H]2[C@H](OC(=O)Nc3ccccc3)[C@H](OC(=O)Nc3ccccc3)[C@@H](OC)O[C@@H]2CO)c1`, the z-score in test [1] was -3.47; in test [2], 0.885 (inactive); in test [3], -4.46 (inactive); in test [5], 1.78 (inactive); in [6], 1.12 (inactive); in [7], 0.0415 (inactive). Also, the z-score in [8] was 0.0166 (inactive); in test [9] it was -6.11; in test [12], -1.49; in [13], -5.74 (inactive); in [14], 0.156 (inactive); in [15], 0.628 (inactive). Moreover, the composite z-score is 0.0661 (inactive) in test [4], 0.306 in [10], 1.54 (inactive) in [11] and 0.829 in the test on XIP peptide (Xip251-270).
Regarding `COCCOC(=O)N1C(=O)[C@@]2(c3cc(C#CCCO)ccc31)[C@H](C(=O)N1CCCCCCC1)[C@H]1C(=O)O[C@H](c3ccccc3)[C@H](c3ccccc3)N1[C@@H]2c1ccccc1OCCO`, the z-score in [1] is -0.0873; in test [2], 0.348 (inactive); in test [3], 0.413 (inactive); in test [5], 0.898 (inactive); in [6], 0.881 (inactive); in test [7], -0.759 (inactive). Further, the z-score in test [8] was -0.359 (inactive); in [9], 0.3; in test [12] it was -2.18; in test [13], 3.5 (inactive); in test [14], 0.204 (inactive); in [15] it was 0.606 (inactive). Moreover, the composite z-score in test [4] is -0.0989 (inactive); in [10] it was 0.113; in test [11], 0.867 (inactive); in the test with XIP peptide (Xip251-270), 0.6.
As for `C=CCC(OC(C)=O)[C@@H]1[C@@H](N(Cc2ccc(-c3ccccc3)cc2)C(=O)Cc2ccc(F)cc2)c2cc(OCCCO)ccc2N1C(=O)Cc1ccc2ccccc2c1` (stereo partly drawn), the z-score in test [1] is 0.487; in [2], -0.0838 (inactive); in test [3] it was 0.821 (inactive); in test [5], 0.113 (inactive); in [6], -0.177 (inactive); in test [7], 0.531 (inactive). Further, the z-score is 0.575 (inactive) in [8]; 0.486 in [9]; -1.3 in test [12]; -1.5 (inactive) in test [13]; 0.433 (inactive) in test [14]; -0.048 (inactive) in [15]. Also, the composite z-score in test [4] is 0.252 (inactive); in [10], -0.455; in test [11], -0.632 (inactive); in the test on XIP peptide (Xip251-270), 0.233.
Regarding `COCCCNC(=O)[C@@H]1c2ccccc2C(=O)N(C2Cc3ccccc3C2)[C@H]1c1ccc(CO)cc1`, the z-score in [1] was -0.138; in [2] it was -0.483 (inactive); in test [3] it was 0.354 (inactive); in test [5], 0.388 (inactive); in test [6], -0.344 (inactive); in test [7], 0.722 (inactive). Further, the z-score in [8] was 0.468 (inactive); in test [9], 0.653; in test [12], -0.804; in test [13], -2.44 (inactive); in test [14], -0.533 (inactive); in [15], -0.726 (inactive). The composite z-score in test [4] was -0.774 (inactive); in test [10] it was -0.169; in test [11] it was -0.295 (inactive); with XIP peptide (Xip251-270) it was 0.583.
For `C=C(C)C1CCC(C(O)C2C=CC3C(=O)N(C)C(=O)C3N2Nc2cc(OC)c(OC)c(OC)c2)CC1` (stereo not drawn), the z-score in test [1] was -1.15; in [2], 0.552 (inactive); in [3], -0.901 (inactive); in [5] it was 0.971 (inactive); in test [6], 0.065 (inactive); in test [7], -0.274 (inactive). The z-score was -0.379 (inactive) in [8]; -1.27 in test [9]; -0.593 in [12]; -5.2 (inactive) in test [13]; -0.113 (inactive) in test [14]; -0.431 (inactive) in [15]. In addition, the composite z-score in [4] is -0.896 (inactive); in test [10], 0.153; in test [11], 0.287 (inactive); in the test with XIP peptide (Xip251-270), 0.596.
On to `Cc1ccc(S[C@]2(C(=O)NCc3ccccc3)CC(=O)N(Cc3cc(C(F)(F)F)cc(C(F)(F)F)c3)[C@@H]2c2ccc(CO)cc2I)cc1`, for which the z-score in test [1] was 1.24; in test [2], -3.9 (inactive); in [3], -2.82 (inactive); in test [5], 0.0214 (inactive); in [6] it was -0.741 (inactive); in test [7], 0.671 (inactive). The z-score in test [8] is 0.602 (inactive); in test [9] it was -1.17; in test [12], -0.261; in test [13] it was -1.82 (inactive); in test [14], 0.0563 (inactive); in test [15], 0.249 (inactive). Also, the composite z-score was -0.459 (inactive) in [4], -0.0622 in test [10], 1.16 (inactive) in test [11] and -0.474 in the test on XIP peptide (Xip251-270).
In the case of `COc1cc2c(cc1O)C(c1cccs1)N(Cc1sc3ccccc3c1Cl)CC2` (stereo not drawn), the z-score in test [1] was -1.05; in [2], -1.41 (inactive); in test [3], -0.519 (inactive); in test [5], -0.131 (inactive); in test [6] it was -0.0369 (inactive); in [7] it was -0.0316 (inactive). Also, the z-score is -0.89 (inactive) in test [8]; -0.94 in test [9]; -1.66 in test [12]; -1.54 (inactive) in [13]; 0.326 (inactive) in test [14]; 0.638 (inactive) in test [15]. In addition, the composite z-score was -1.72 (inactive) in [4], 0.134 in test [10], 0.791 (inactive) in test [11] and 0.867 with XIP peptide (Xip251-270).
